Our source for the growth values is PubChem BioAssay (NCI).

Values joined by “and” are separate entries in the source; they are usually repeats but may differ in a detail not shown here. Equal values may be shown once. This is part of a sample that, as a whole, favours compounds with a hit. Of some 83,000 tested, about 20% had one in any assay.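 The test compound was applied at a single concentration to cells in 96-well plates for 48 hours, and percent growth was recorded.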 Active and inactive are the calls of the source. Rule for the calls: active = growth percent below 10; inactive = the rest.

Some test systems named below: SK-MEL-2 melanoma; EKVX NSCLC; SN12C renal; TK-10 renal; ACHN renal; CAKI-1 renal; A498 renal; CCRF-CEM leukemia; MOLT-4 leukemia; SR leukemia; RPMI-8226 leukemia; OVCAR-5 ovarian; OVCAR-4 ovarian; SK-OV-3 ovarian; IGROV1 ovarian; OVCAR-3 ovarian; HS 578T breast; NCI/ADR-RES ovarian; OVCAR-8 ovarian; UO-31 renal.
Common to all, as to assay: NCI-60 one-dose screen, 48 h (100 = growth as untreated, 0 = no growth, -100 = all killed)
Holding throughout (conditions): 10 µM unless noted

As for `O=C(Cn1c(/C=C/c2ccc([N+](=O)[O-])cc2)nc2ccccc2c1=O)Nc1ccccc1`, the growth with SK-MEL-2 melanoma is 74.7% (inactive); in the assay with EKVX NSCLC it was 79.9% (inactive); in the assay on SN12C renal, 61.6% (inactive); in the assay with TK-10 renal it was 95.3% (inactive); with ACHN renal, 47.8% (inactive); in the assay on CAKI-1 renal, 57.3% (inactive). Moreover, the growth in the assay with A498 renal was 143% (inactive); with CCRF-CEM leukemia, 101% (inactive); in the assay with MOLT-4 leukemia, 107% (inactive); with SR leukemia, 88.1% (inactive); in the assay with RPMI-8226 leukemia it was 93.8% (inactive); with OVCAR-5 ovarian, 80% (inactive). Further, the growth with OVCAR-4 ovarian is 56.8% (inactive); in the assay with SK-OV-3 ovarian, 71.9% (inactive); with IGROV1 ovarian, 74.6% (inactive); in the assay on OVCAR-3 ovarian it was 81.4% (inactive); with HS 578T breast it was 54.2% (inactive); in the assay with NCI/ADR-RES ovarian, 54% (inactive).

In the case of `Nc1cccc(-n2c(COc3ccc(I)cc3)nc3ccccc32)c1`, the growth in the assay on SK-MEL-2 melanoma is 82.5% (inactive) and 105% (inactive); in the assay with EKVX NSCLC, 70.4% (inactive) and 102% (inactive); with SN12C renal, 90.2% (inactive) and 103% (inactive); in the assay on TK-10 renal, 112% (inactive) and 98.6% (inactive); in the assay with ACHN renal, 81.9% (inactive) and 103% (inactive); in the assay with CAKI-1 renal, 56.8% (inactive) and 97.2% (inactive). Further, the growth is 112% (inactive) and 132% (inactive) with A498 renal; 82.8% (inactive) and 99.3% (inactive) in the assay with CCRF-CEM leukemia; 71.5% (inactive) and 99.8% (inactive) in the assay with MOLT-4 leukemia; 64.7% (inactive) and 101% (inactive) in the assay on SR leukemia; 68.9% (inactive) and 104% (inactive) in the assay with RPMI-8226 leukemia; 93.4% (inactive) and 106% (inactive) in the assay with OVCAR-8 ovarian. Further, the growth is 88.6% (inactive) and 105% (inactive) in the assay on OVCAR-5 ovarian; 66.2% (inactive) and 105% (inactive) in the assay with OVCAR-4 ovarian; 64.7% (inactive) and 102% (inactive) in the assay on SK-OV-3 ovarian; 46.8% (inactive) and 107% (inactive) in the assay on IGROV1 ovarian; 87.7% (inactive) and 83.2% (inactive) in the assay with OVCAR-3 ovarian; 63.2% (inactive) and 110% (inactive) in the assay on HS 578T breast. The growth in the assay with NCI/ADR-RES ovarian is 74.3% (inactive) and 102% (inactive).

`Cc1nc2sccn2c1-c1nnc(SCc2ccccc2)o1`: the growth in the assay with SK-MEL-2 melanoma was 87% (inactive); in the assay on EKVX NSCLC, 87.5% (inactive); in the assay on SN12C renal it was 86.6% (inactive); in the assay with TK-10 renal, 110% (inactive); in the assay with ACHN renal, 92.6% (inactive); with CAKI-1 renal, 85.2% (inactive). Also, the growth with A498 renal was 87.8% (inactive); in the assay with CCRF-CEM leukemia, 91.3% (inactive); in the assay on MOLT-4 leukemia it was 88.1% (inactive); with SR leukemia, 87.5% (inactive); in the assay with RPMI-8226 leukemia it was 79.1% (inactive); with OVCAR-8 ovarian, 96.5% (inactive). Besides, the growth in the assay on OVCAR-5 ovarian was 90.2% (inactive); in the assay with OVCAR-4 ovarian, 79.8% (inactive); with SK-OV-3 ovarian, 97.9% (inactive); in the assay with IGROV1 ovarian, 92% (inactive); with OVCAR-3 ovarian, 117% (inactive); with HS 578T breast, 107% (inactive). In addition, in the assay on NCI/ADR-RES ovarian, the growth is 78.1% (inactive).

On to `O=C(CSc1nc2sc3c(c2c(=O)n1-c1ccc(Cl)cc1)CCCC3)N/N=C/C=C/c1ccccc1`, for which the growth with SK-MEL-2 melanoma is -29.3% (active); in the assay with EKVX NSCLC, 39.7% (inactive); in the assay with SN12C renal it was 15.4% (inactive); with UO-31 renal, 85.1% (inactive); with TK-10 renal it was -19% (active); with ACHN renal it was 25.3% (inactive). In addition, the growth was -40.8% (active) with A498 renal; -24.4% (active) in the assay with MOLT-4 leukemia; -23.2% (active) with SR leukemia; -0.68% (active) in the assay on RPMI-8226 leukemia; -51.3% (active) with OVCAR-8 ovarian; -38.9% (active) with OVCAR-5 ovarian. The growth in the assay on OVCAR-4 ovarian was -31% (active); with SK-OV-3 ovarian, -11.2% (active); in the assay on IGROV1 ovarian, -5.52% (active); in the assay with OVCAR-3 ovarian, 78.3% (inactive); in the assay with HS 578T breast, -16.9% (active); in the assay with NCI/ADR-RES ovarian, -10.7% (active).

Regarding `COc1cccc(/C=C/c2nc3ccccc3c(=O)n2CC(=O)Nc2ccccc2)c1`, the growth with SK-MEL-2 melanoma was 81% (inactive); in the assay on EKVX NSCLC it was 85.1% (inactive); in the assay with SN12C renal, 17.6% (inactive); in the assay on TK-10 renal, 11.7% (inactive); in the assay with ACHN renal, -15.6% (active); in the assay with CAKI-1 renal, 72.3% (inactive). The growth was 28% (inactive) in the assay with A498 renal; 90.1% (inactive) in the assay with CCRF-CEM leukemia; 94.2% (inactive) with MOLT-4 leukemia; 90% (inactive) in the assay with SR leukemia; 71.3% (inactive) in the assay on RPMI-8226 leukemia; 21.9% (inactive) in the assay on OVCAR-8 ovarian. Further, the growth in the assay on OVCAR-5 ovarian is 65.9% (inactive); in the assay with OVCAR-4 ovarian it was -1.67% (active); in the assay on SK-OV-3 ovarian, 54.2% (inactive); with IGROV1 ovarian, 61% (inactive); in the assay with OVCAR-3 ovarian it was 74.6% (inactive); in the assay on HS 578T breast it was 3.02% (active). Besides, the growth in the assay with NCI/ADR-RES ovarian is 33% (inactive).

On to `O=C(CCl)Nc1ccc(C(=O)/C=C/c2cc3ccccc3nc2Cl)cc1`, for which the growth with SK-MEL-2 melanoma was -3.09% (active) and 60% (inactive); in the assay with EKVX NSCLC, -5.66% (active) and 36.7% (inactive); with SN12C renal, -74.1% (active) and 39.4% (inactive); with UO-31 renal, -98.1% (active) and 1.88% (active); in the assay with TK-10 renal it was 49.1% (inactive) and 74.8% (inactive); with ACHN renal it was -99.2% (active) and 9.77% (active). Also, the growth was 116% (inactive) and 193% (inactive) in the assay with A498 renal; -46% (active) and 18.3% (inactive) in the assay on MOLT-4 leukemia; -69.5% (active) and 25.5% (inactive) in the assay with SR leukemia; 14.6% (inactive) and 48.6% (inactive) in the assay on OVCAR-8 ovarian; -61.1% (active) and 55.9% (inactive) in the assay with OVCAR-5 ovarian; -59.6% (active) and 54.7% (inactive) with OVCAR-4 ovarian. Further, the growth was 70.5% (inactive) and 66.7% (inactive) in the assay on SK-OV-3 ovarian; -84.1% (active) and 39.2% (inactive) with IGROV1 ovarian; -59.5% (active) and 42.4% (inactive) in the assay on OVCAR-3 ovarian; 42.1% (inactive) and 53.7% (inactive) in the assay with HS 578T breast; -26.4% (active) and 4.54% (active) in the assay on NCI/ADR-RES ovarian.
